From PubChem BioAssay AID875 (National Center for Advancing Translational Sciences (NCATS), 2007)
The whole screen tested about 75,000 compounds, of which about 35 (0.05%) were called active. Calls come from the whole dose curve; as a rule, active = well fitted inhibition curve with a large enough effect; inconclusive = small, poorly fitted or top-dose-only effect; inactive = no such curve, though single readings can be large or run the other way. For the sample, actives were picked, then their nearest neighbours and some compounds at random.

The molecules below were run against Breast cancer type 1 susceptibility protein (Homo sapiens) (UniProt P38398) (assay: qHTS Assay for Inhibitors of BRCT-Phosphoprotein Interaction (Green Fluorophore)). Conditions: BRCA1 BRCT-phosphopeptide binding, green fluorescence polarization; series mostly up to 76.9 µM.
Breast cancer type 1 susceptibility protein (Homo sapiens), sequence (P38398 whole entry, looked up): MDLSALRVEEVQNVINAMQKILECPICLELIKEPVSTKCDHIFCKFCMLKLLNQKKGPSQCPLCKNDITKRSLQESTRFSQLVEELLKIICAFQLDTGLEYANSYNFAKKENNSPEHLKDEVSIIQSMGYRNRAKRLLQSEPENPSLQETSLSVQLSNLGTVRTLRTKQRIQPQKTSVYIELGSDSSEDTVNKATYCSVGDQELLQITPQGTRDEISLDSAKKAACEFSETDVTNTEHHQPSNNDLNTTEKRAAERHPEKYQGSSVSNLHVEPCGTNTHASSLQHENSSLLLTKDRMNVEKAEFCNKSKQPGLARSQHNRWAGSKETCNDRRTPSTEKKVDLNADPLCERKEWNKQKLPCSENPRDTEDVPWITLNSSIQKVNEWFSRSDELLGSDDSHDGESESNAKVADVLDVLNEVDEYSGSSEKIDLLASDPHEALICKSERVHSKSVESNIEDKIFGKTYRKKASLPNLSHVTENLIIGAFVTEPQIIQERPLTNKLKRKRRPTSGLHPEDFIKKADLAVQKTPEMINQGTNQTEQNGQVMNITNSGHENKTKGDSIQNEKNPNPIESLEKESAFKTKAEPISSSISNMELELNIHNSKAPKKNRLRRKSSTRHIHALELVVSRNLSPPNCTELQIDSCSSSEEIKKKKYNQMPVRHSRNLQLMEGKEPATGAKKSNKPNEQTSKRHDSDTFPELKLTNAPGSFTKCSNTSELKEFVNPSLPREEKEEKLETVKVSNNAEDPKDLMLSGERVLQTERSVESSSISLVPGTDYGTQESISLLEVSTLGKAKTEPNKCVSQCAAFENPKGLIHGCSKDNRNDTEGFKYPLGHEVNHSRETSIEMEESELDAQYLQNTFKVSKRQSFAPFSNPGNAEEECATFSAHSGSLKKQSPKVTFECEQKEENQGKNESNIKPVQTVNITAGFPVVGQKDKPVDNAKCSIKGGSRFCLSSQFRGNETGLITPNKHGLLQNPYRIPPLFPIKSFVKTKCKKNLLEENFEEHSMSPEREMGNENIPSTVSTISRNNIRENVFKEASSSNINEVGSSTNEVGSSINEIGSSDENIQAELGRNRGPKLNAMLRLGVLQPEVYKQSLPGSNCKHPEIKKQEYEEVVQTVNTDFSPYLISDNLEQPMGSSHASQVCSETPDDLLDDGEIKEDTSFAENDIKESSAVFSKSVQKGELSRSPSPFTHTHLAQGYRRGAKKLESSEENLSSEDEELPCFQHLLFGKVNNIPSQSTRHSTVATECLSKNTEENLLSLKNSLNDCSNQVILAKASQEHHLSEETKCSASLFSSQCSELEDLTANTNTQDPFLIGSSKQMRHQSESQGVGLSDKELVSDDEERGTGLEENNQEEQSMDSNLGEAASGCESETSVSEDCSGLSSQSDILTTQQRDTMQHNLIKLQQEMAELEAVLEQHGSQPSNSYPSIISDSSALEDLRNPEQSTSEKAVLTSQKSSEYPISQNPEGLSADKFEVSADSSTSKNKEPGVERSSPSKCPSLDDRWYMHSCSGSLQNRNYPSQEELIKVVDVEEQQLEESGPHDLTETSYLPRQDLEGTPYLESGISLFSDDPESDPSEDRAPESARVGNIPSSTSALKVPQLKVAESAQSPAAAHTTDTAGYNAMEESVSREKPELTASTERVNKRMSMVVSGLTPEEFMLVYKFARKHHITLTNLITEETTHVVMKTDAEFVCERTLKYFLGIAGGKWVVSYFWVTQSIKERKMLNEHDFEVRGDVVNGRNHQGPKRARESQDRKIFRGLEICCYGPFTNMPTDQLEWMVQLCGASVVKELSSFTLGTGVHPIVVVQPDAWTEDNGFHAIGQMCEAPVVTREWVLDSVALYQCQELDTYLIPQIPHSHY
Procedure: NIH Molecular Libraries Screening Centers Network [MLSCN]
NIH Chemical Genomics Center [NCGC]
PI Name: Natarajan, Amarnath; University of Texas
A complex of BRCT (C-terminal portion of BRCA1, MW ~35 kDa, His-tagged) and fluorescently labeled pBACH1 phosphorylated 10 aa peptide fragment of BACH1, a helicase implicated in DNA repair, is incubated with library members. Inhibitors of BRCT-pBACH1 binding are detected by a decrease in the fluorescence polarization (FP) of the fluorophore. In order to minimize the effect of fluorescence artifacts and to increase the overall robustness of the screen, the compound library members were incubated in separate reactions with fluorescein labeled probe-protein complexes. Protein and labeled probes were supplied by Dr. Amarnath Natarajan, Department of Pharmacology and Toxicology, University of Texas Medical Branch Galveston, TX.
Assay Buffer: 16mM Na2HPO4, 4 mM NaH2PO4, 150 mM NaCl, 1 mM EDTA, 1 mM DTT, 0.02% NaN3, and 0.01% Tween 20 at pH 7.3.
100 nM labeled decapeptide/250 nM protein in columns 1, 2, 5 - 48. Titration of unlabeled decapeptide control (from 10 mM, then 1:2 dilution in duplicate) pin-transferred to column 2, rows 1 to 16. Column 1 is neutral.
Three uL of reagents were dispensed to 1536-well Greiner black solid-bottom plates. Compounds and controls (23 nL) were transferred
via Kalypsys PinTool. The plates were incubated for 12 min at room temperature, and then read on ViewLux (Perkin-Elmer) High throughput CCD imager using FITC for the fluorescein-labeled decapeptide probe polarization filter sets. During dispense, reagent bottles were kept submerged into 4 deg C water bath and all liquid lines were covered with aluminum foil to minimize probe and protein degradation. All screening operations were performed on a Kalypsys robotic system (Kalypsys, Inc., San Diego, CA) containing one RX-130 and two RX-90 anthropomorphic robotic arms. The timing and order of assay plates passing through the screening system were adjusted such that each compound library plate was assayed against the fluorescein- and rhodamine-labeled assay systems at immediately adjacent time points.
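Note: plate controls were peptide without protein for full effect.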

Activity change, negative = inhibition, inactive:
CCCCCCCCCc1ccc(OCCOCCOCCOCCOCCOCCOCCOCCOCCO)cc1
Fc1ccc(-c2ccc(-c3nn4c(-c5ccco5)nnc4s3)o2)cc1
Cc1nc(C)c(C(=O)Nc2cccc(C)c2C)o1
COC(=O)[C@@H]1C[C@@]2(O)[C@H](O)[C@H](O)[C@H](O)C[C@H]2N1Cc1ccc(C)s1
CN(C)CCNC(=O)C(C(=O)c1ccccc1)n1ccccc1=O (centres undefined)
O=C(Nc1cccc2c1CCCC2)C1CCN(C(=O)NC2CCCCC2)CC1
CCN(CC)C(=O)CSc1nnc(-c2cnccn2)n1-c1ccc(C)cc1
CCCC(NC(=O)c1ccccc1)c1nc2ccccc2n1Cc1ccc(C(=O)OC)o1 (centres undefined)
O=c1[nH]nc(CSCc2ccccc2Cl)[nH]1
Cc1cccc(-c2cc(=O)c3cc(C)ccc3o2)c1
CCS(=O)(=O)N(C)[C@@H]1c2cc(C#N)ccc2OC(C)(C)[C@H]1O
CCOC(=O)C(C)Oc1cccc2c(=O)n(CC(=O)N3CCc4ccccc43)ccc12 (centres undefined)
CCC1CCCCN1C(=O)Nc1cccc(NC(=O)N2CCCCC2CC)c1 (centres undefined)
COc1ccc(OC)c(C(=O)c2ccc(C(=O)O)cc2)c1
CCOc1ccc(Cn2nnc(C(=O)NCc3ccccc3)c2N)cc1
Cc1csc(-c2nc3ccccc3n2C)n1
CN(C)/C=N/c1cc(=O)n(C)c(=O)n1CC1CC1
CC(=O)c1sc2nc(SCC(=O)N3CCCCC3)[nH]c(=O)c2c1C
CCCN1[C@H](C(=O)OC)C[C@@]2(O)[C@@H](O)[C@@H](O)[C@@H](O)C[C@@H]12
CN(CCOc1ccc(CC2SC(=O)NC2=O)cc1)c1ccccn1 (centres undefined) -0.73% [at 3.08 µM]
CC(C(=O)Nc1ccccc1-c1ccccc1)N1CCOCC1 (centres undefined)
C/C(O)=C\c1nc(=O)c2c(C)cc(C)nc2n1-c1ccccc1
Cc1ccc(S(=O)(=O)NC(=O)NN2C[C@H]3CCC[C@@H]3C2)cc1
COCCN(C(=O)CCC(=O)Nc1ccccn1)C(C(=O)NCCC(C)C)c1ccc(OC)cc1 (centres undefined)
CC1(C)Cc2cccc(OCC(=O)Nc3nccs3)c2O1
O=C(Cn1nc(Cc2cccnc2)c2ccccc2c1=O)NCC1CCCO1 (centres undefined)
Cc1c(C(=O)CN2CCOCC2)[nH]c2ccccc12
O=C(O)[C@H](CCc1ccccn1)c1ccccc1 0.305% [at 15.4 µM]
COc1cccc([C@H]2Oc3ccc(OC)cc3/C(=N\OCC[C@@H]3C=C[C@H](OC(C)=O)[C@H](COC(C)=O)O3)[C@@H]2O)c1 1.43% [at 15.4 µM]
CCCn1c(=O)c2[nH]c(C3CCCC3)nc2n(CCC)c1=O
O=C(CSc1nnc(-c2cccnc2)n1Cc1ccco1)c1ccc(Cl)c(Cl)c1
Cc1cc(NCc2ccco2)n2c(nc3ccccc32)c1C#N
CN(C)CCOC(=O)C(c1ccccc1)C1(O)CCCC1 (centres undefined) -1.8% [at 3.08 µM]
Cc1ccc(-c2noc(-c3ccccc3C(=O)NCC3CCCO3)n2)cc1 (centres undefined)
CCOC(=O)N1CCN(C(=O)C2CC(c3ccc(F)cc3)=NO2)CC1 (centres undefined)
O=C(Nc1ccccc1N1CCCCC1)c1ccc2nccnc2c1
O=C(NCCCN1CCOCC1)c1cc(-c2ccc(Cl)cc2)on1
Cc1cc(C)c(S(=O)(=O)NCCCN2CCOCC2)cc1Br
CCc1c(C)nc(N)n2c(SCC(=O)N3CCN(c4ccccc4)CC3)nnc12
